# Measurements as given in publication PMC8384837, “Expanding the binding specificity for RNA recognition by a PUF domain”.
# Assays:
# Test in all cases: yeast three-hybrid, YBZ-1, SC-Leu-His + 0.5 mM 3-AT, 4 days
# Conditions in all cases: tags: N-Gal4 AD-HA kept; label: inside an RPR1-promoter hybrid RNA with tandem MS2 sites; ssRNA
# [1] = molecular target: PUM1 PUF domain R2-RRM (Homo sapiens, UniProt Q14671 828-1176, N899R;Y900R;Q903M)
# How it was run: (§1)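 Matching RNA elements and Pumilio-1 PUF domain libraries, randomized at the three base-contacting residues of every repeat, were co-expressed from a centromeric plasmid in strain YBZ-1 (LexA–MS2 coat fusion, HIS3 reporter). The repeat regions were PCR-amplified and Illumina-sequenced from cells grown four days on SC-Leu (input) or SC-Leu-His + 0.5 mM 3-AT (selection). The interaction score is the log change in variant frequency from input to selection. It is computed in log2, with a pseudocount of 1 for absent variants.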
# [2] = molecular target: PUM1 PUF domain R2-DFE (Homo sapiens, UniProt Q14671 828-1176, N899D;Y900F;Q903E)
# How it was run: as §1
# [3] = molecular target: PUM1 PUF domain R4-FNQ (Homo sapiens, UniProt Q14671 828-1176, N971F;H972N)
# How it was run: as §1
# [4] = molecular target: PUM1 PUF domain R5-MYW (Homo sapiens, UniProt Q14671 828-1176, C1007M;R1008Y;Q1011W)
# How it was run: as §1
# [5] = molecular target: PUM1 PUF domain R3-RSY (Homo sapiens, UniProt Q14671 828-1176, C935R;R936S;Q939Y)
# How it was run: as §1
# [6] = molecular target: PUM1 PUF domain R3-RAL (Homo sapiens, UniProt Q14671 828-1176, C935R;R936A;Q939L)
# How it was run: as §1
# [7] = molecular target: PUM1 PUF domain R3-VCK (Homo sapiens, UniProt Q14671 828-1176, C935V;R936C;Q939K)
# How it was run: as §1
# [8] = molecular target: PUM1 PUF domain R7-RRD (Homo sapiens, UniProt Q14671 828-1176, S1079R;N1080R;E1083D)
# How it was run: as §1
# [9] = molecular target: PUM1 PUF domain R1-RYT (Homo sapiens, UniProt Q14671 828-1176, S863R;R864Y;Q867T)
# How it was run: as §1
# [10] = molecular target: T1, PUM1 PUF domain R6-FRQ (Homo sapiens, UniProt Q14671 828-1176, N1043F;Y1044R)
# T1 sequence: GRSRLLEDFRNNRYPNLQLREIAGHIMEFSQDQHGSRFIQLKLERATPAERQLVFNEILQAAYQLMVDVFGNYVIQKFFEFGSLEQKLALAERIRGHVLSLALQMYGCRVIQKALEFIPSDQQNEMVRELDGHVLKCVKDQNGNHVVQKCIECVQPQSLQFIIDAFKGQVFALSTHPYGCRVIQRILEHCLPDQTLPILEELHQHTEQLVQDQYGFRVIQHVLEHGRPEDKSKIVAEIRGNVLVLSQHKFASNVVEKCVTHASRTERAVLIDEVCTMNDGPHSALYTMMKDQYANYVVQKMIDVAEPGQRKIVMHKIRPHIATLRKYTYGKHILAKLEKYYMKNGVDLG
# How it was run: as §1
sequence,measurement,setting,value
GGCUAGAACUAGUGGAUCCCCCGGCGCCCGGCGGCUCGAGCCCGGGUAAGUGUAAAGAGUCUGCAUGCCGCCGGGCGCCAUGCCUGCAGGUCGACUCUAGAAAACAUG,binding signal,[1],2.71 log2 enrichment (interaction score)
same,binding signal,[2],7.89 log2 enrichment (interaction score)
GGCUAGAACUAGUGGAUCCCCCGGCGCCCGGCGGCUCGAGCCCGGGUAAGUGUAUAUAGUCUGCAUGCCGCCGGGCGCCAUGCCUGCAGGUCGACUCUAGAAAACAUG,binding signal,[3],4.16 log2 enrichment (interaction score)
GGCUAGAACUAGUGGAUCCCCCGGCGCCCGGCGGCUCGAGCCCGGGUAAGUGUUAAUAGUCUGCAUGCCGCCGGGCGCCAUGCCUGCAGGUCGACUCUAGAAAACAUG,binding signal,[4],3.48 log2 enrichment (interaction score)
GGCUAGAACUAGUGGAUCCCCCGGCGCCCGGCGGCUCGAGCCCGGGUAAGUGUAAUUAGUCUGCAUGCCGCCGGGCGCCAUGCCUGCAGGUCGACUCUAGAAAACAUG,binding signal,[5],2.82 log2 enrichment (interaction score)
same,binding signal,[6],3.32 log2 enrichment (interaction score)
same,binding signal,[7],2.57 log2 enrichment (interaction score)
GGCUAGAACUAGUGGAUCCCCCGGCGCCCGGCGGCUCGAGCCCGGGUAAGUCUAAAUAGUCUGCAUGCCGCCGGGCGCCAUGCCUGCAGGUCGACUCUAGAAAACAUG,binding signal,[8],2.84 log2 enrichment (interaction score)
GGCUAGAACUAGUGGAUCCCCCGGCGCCCGGCGGCUCGAGCCCGGGUAAGUUUAAAUAGUCUGCAUGCCGCCGGGCGCCAUGCCUGCAGGUCGACUCUAGAAAACAUG,binding signal,[8],4.81 log2 enrichment (interaction score)
GGCUAGAACUAGUGGAUCCCCCGGCGCCCGGCGGCUCGAGCCCGGGUAAGUGUAAAUGGUCUGCAUGCCGCCGGGCGCCAUGCCUGCAGGUCGACUCUAGAAAACAUG,binding signal,[9],0.45 log2 enrichment (interaction score)
GGCUAGAACUAGUGGAUCCCCCGGCGCCCGGCGGCUCGAGCCCGGGUAAGUGUAAAUCGUCUGCAUGCCGCCGGGCGCCAUGCCUGCAGGUCGACUCUAGAAAACAUG,binding signal,[9],5.12 log2 enrichment (interaction score)
GGCUAGAACUAGUGGAUCCCCCGGCGCCCGGCGGCUCGAGCCCGGGUAAGUGUAAAUAGUCUGCAUGCCGCCGGGCGCCAUGCCUGCAGGUCGACUCUAGAAAACAUG,binding signal,[10],2.83 log2 enrichment (interaction score)
GGCUAGAACUAGUGGAUCCCCCGGCGCCCGGCGGCUCGAGCCCGGGUAAGUGUAAGUAGUCUGCAUGCCGCCGGGCGCCAUGCCUGCAGGUCGACUCUAGAAAACAUG,binding signal,[7],1.58 log2 enrichment (interaction score)
